Shown are actives, neighbours in structure and some others; about 19% of the full set was active somewhere.
TGFb inhibitor – TGF-b pathway inhibition. HepG2 CAGA-GFP TGF-b/SMAD3 reporter, GFP fluorescence, 18 h; TGF-beta stimulated, 500 pg/mL final. Potency, µM (doses to about 46.1 µM), most hits filed as inhibitors. 1.2% of 410,000 active; further: nearly all actives have a fitted effect of over 65% in size
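Inhibition was scored as loss of TGF-beta-induced (500 pg/mL final, 18 hours, 37 degrees C) GFP in HEPG2 cells carrying a CAGA-GFP reporter, in DMEM with 1% FBS. Well GFP was summed per cell; Activity was normalised to unstimulated and stimulated DMSO wells, then concentration-response fitting.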
DT40 TDP1 CPT – DT40-hTDP1 cell growth loss with CPT; chicken DT40 Tdp1-/-;hTDP1 cells + 20 nM CPT, ATP luminescence, 48 h; Potency, µM (doses to about 46.2 µM), hits mostly inhibitors; 12% of 420,000 active; AID 686979; further: nearly all actives have a fitted effect of over 55% in size
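Chicken DT40 Tdp1-/- cells stably complemented with human TDP1 were seeded at 400 cells/well in medium containing 20 nM camptothecin, exposed to pin-transferred compounds, and grown at 37 °C for at least 48 hr. Viability was read as ATP luminescence.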
S-ASM inh – blocks human secretory acid sphingomyelinase | P17405 | placental ASM, HMU-PC fluorogenic substrate, 60 min | Potency, µM (top dose mostly 57.5 µM), hits mostly inhibitors | 0.006% of 340,000 active | AID 504937
Target sequence (P17405 47-631 limits assumed): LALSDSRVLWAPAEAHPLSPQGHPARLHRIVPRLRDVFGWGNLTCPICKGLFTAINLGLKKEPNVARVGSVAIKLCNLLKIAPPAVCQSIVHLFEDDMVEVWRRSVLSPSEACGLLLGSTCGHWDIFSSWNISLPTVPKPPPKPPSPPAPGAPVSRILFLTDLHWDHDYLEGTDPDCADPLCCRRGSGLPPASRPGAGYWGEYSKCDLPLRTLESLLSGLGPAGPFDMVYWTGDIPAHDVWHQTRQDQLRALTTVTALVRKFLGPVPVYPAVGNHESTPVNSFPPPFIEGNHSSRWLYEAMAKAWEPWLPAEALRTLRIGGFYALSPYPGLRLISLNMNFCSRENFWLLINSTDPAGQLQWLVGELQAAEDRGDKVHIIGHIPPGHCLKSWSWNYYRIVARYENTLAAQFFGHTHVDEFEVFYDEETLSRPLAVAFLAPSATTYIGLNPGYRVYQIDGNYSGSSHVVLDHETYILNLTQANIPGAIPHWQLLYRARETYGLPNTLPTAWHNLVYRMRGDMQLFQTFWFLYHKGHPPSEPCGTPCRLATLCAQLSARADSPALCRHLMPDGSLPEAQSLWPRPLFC
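Steps: dispense placental human ASM, pin compound, wait 10 min at room temperature, add HMU-PC0 substrate at 9 uM final, incubate 60 min at 37 °C, add stop solution raising pH to 10, read fluorescence.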
DT40 TDP1 no CPT – qHTS for Inhibitors of human tyrosyl-DNA phosphodiesterase 1 (TDP1): qHTS in cells in absence of CPT | DT40 Tdp1-/- hTDP1 cells, no CPT, ATP luminescence, 48 h | Potency, µM (titrated, usually from 46.2 µM), hits mostly inhibitors | 15% of 420,000 active | AID 686978, 2013; further: nearly all actives have a fitted effect of over 55% in size
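Seeded 400 DT40-hTDP1 cells/well (vehicle DMSO, no 20 nM CPT); pinned compounds; ≥48 hr at 37 °C; CellTiter-Glo luminescence as viability measure.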
IL1B secr inh – inflammasome signaling inhibition, IL-1 beta readout; 4.7% of 360,000 active; THP-1 LPS/ATP IL-1B secretion, AlphaLISA, 16 h; hits give low values; activity change, % at 57.5 µM; AID 743279; in the data active means activity change below about -50%; inconclusive means mostly about -30% to -49%
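THP-1 cells pretreated 1 hr with compounds (up to 57.5 uM final), then stimulated with LPS (250 ng/mL final) plus ATP (1.25 mM final); secreted IL-1B measured by AlphaLISA after 16 hr, decreased signal indicating inhibition.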
HepG2 viability – HepG2 cytotoxicity, counter-screen for TGF-b inhibitors; 0.76% of 410,000 active; HepG2 CAGA-GFP viability, ATP luminescence, 18 h; Potency, µM (top dose mostly 46.1 µM), usual class: cytotoxic; AID 588856
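HepG2 CAGA-GFP cells (1000/well, DMEM with 1% FBS) received compound, then TGF-beta at 500 pg/mL final, and were incubated 18 hours at 37 degrees C. Viability was read by CellTiter-Glo luminescence. Media-only wells were set as complete cell-killing and DMSO as no toxicity.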
Hits are given with their value; n = inactive; u = inconclusive; x = no result shown. Unless noted, the call rests on the fitted dose curve; in most records, active means well fitted curve in the direction sought with a large enough effect; inconclusive means small, poorly fitted or top-dose-only effect, or another doubt; inactive means no such curve, though single readings can be large; an effect the other way counts as inactive or inconclusive.

SMILES	TGFb inhibitor	DT40 TDP1 CPT	S-ASM inh	DT40 TDP1 no CPT	IL1B secr inh	HepG2 viability
CCOc1ccc(CO[C@@H]2O[C@H](CO)[C@@H](O)[C@H](O)[C@H]2NC(C)=O)cc1OC	n	n	n	n	n	n
Cc1ccc(CCNC(=O)c2cn(C)c3ccc(S(=O)(=O)N(C)C4CCCCC4)cc3c2=O)cc1	n	n	x	n	x	n
O=C(Nc1ccc(Br)cc1F)N1CCC2(CC1)Oc1ccccc1C(=O)N2Cc1ccccc1F	x	u	x	16.4µM	x	n
O=C(NCC1OCCc2ccccc21)c1cc(COc2c(F)cccc2F)on1 (stereo not given)	n	n	n	16µM	n	n
COc1cccc(NC(=O)CN(C2=NC3CS(=O)(=O)CC3S2)c2cccc(C)c2)c1 (stereo not given)	n	n	n	u	-65	n
COc1cc(CNC(C)c2ccccc2)cc(Br)c1OCc1ccc(F)cc1 (stereo not given)	u	u	n	u	-94	22µM
COc1ccc(CCNC(=O)c2c[nH]c3ccccc3c2=O)cc1OC	n	u	n	u	n	n
COc1ccccc1Nc1nc(NCc2ccco2)c2ccccc2n1	u	u	n	21µM	x	n
COc1ccc(CCNC(=O)Oc2ccccc2)cc1OC	n	n	n	n	n	n
O=c1cc(CN2CCN(c3ccccc3F)CC2)c2cc(O)c(-c3ccccc3)cc2o1	n	u	n	6.51µM	n	n
COCC(=O)N1CCC(Oc2ccc(C(=O)N3C[C@@H]4CCC[C@H]3C4)cc2)CC1	n	n	n	n	n	n
CC(NC(=O)c1cc2ccccc2oc1=O)c1ccc(O)cc1 (stereo not given)	n	u	n	u	n	n
CSc1ccc(C(=O)Nc2ccc(-c3nc4ccccc4s3)c(O)c2)cc1	n	u	x	u	x	n
O=C1NC(=O)c2cc(Br)cc3cccc1c23	n	n	n	n	n	n
COc1ccc(OC)c(-c2cc(C(=O)N/N=C/c3ccc(F)cc3)c3ccccc3n2)c1	n	5.2µM	n	1µM	x	n
Cc1nc(N2CCN(C)CC2)c2nnn(Cc3ccccc3)c2n1	x	n	x	u	x	x
O=C(OCC(=O)N1CCN(S(=O)(=O)c2ccc(Cl)cc2)CC1)c1cccc(OC(F)F)c1	n	n	n	u	n	n
COc1cccc(CNC(=O)CN(c2ccc(C(C)C)cc2)S(=O)(=O)c2c(C)n[nH]c2C)c1	16µM	16µM	x	23µM	x	n
CCOc1ccccc1CNC(=O)Cn1nc(C)c2nn(-c3ccc(Cl)cc3)c(C)c2c1=O	n	u	x	18.4µM	x	n
Cc1ccc(CN2CCC(CO)(CC3CCCCO3)CC2)o1 (stereo not given)	u	n	n	n	n	n
O=C(Cc1cnn(-c2ccccc2)c1)c1ccc(O)c(O)c1O	n	21µM	n	u	n	n
CCOc1ccc(Cn2c(CNS(=O)(=O)c3cccs3)nc3cccnc32)cc1	n	u	x	23µM	x	n
Cc1ccccc1NC(=S)N(CCN1CCOCC1)Cc1ccccc1F	n	n	n	n	n	n
COc1ccc2nc(NC(C)=O)sc2c1	u	u	n	u	n	n
O=C(NCc1cccs1)c1cc(-c2ccccc2)nn1CC1CC(c2cccc([N+](=O)[O-])c2)=NO1 (stereo not given)	n	16µM	n	15µM	n	n
SMILES	TGFb inhibitor	DT40 TDP1 CPT	S-ASM inh	DT40 TDP1 no CPT	IL1B secr inh	HepG2 viability
O=C(/C=C/c1ccccc1)NC(=S)NNC(=O)c1cccnc1	n	13µM	n	5.8µM	n	n
CCOC(=O)c1c(C)oc2ccc(O)c(CN3CCCCC3)c12	n	u	n	n	-69.4	n
NC(c1csc(Nc2ccccn2)n1)C1CCCCC1 (stereo not given)	n	15µM	x	16µM	-68	n
O=C(CCCN1C(=O)C(c2ccccc2)Oc2cccnc21)Nc1ccccc1Cl (stereo not given)	n	n	n	n	n	n
Cc1cc(Cl)ccc1OCCCC(=O)Nc1cccnc1	n	15µM	n	23µM	n	n
O=C(CN1C(=O)CCn2nc(-c3ccccc3)cc21)NCc1ccc(F)cc1	u	n	x	n	x	n
Cc1cc(C)cc(Nc2cc(C(=O)NC3CCC(C)CC3)c3ccccc3n2)c1 (stereo not given)	u	u	x	9.2µM	x	n
COc1ccc(CNC(=O)c2cc(-c3cc(C)cc(C)c3O)n[nH]2)cc1	u	u	n	u	-68.5	n
CCOC(=O)CCCCCC(=O)Nc1ccc2c(c1)C(=O)N([C@H](C)CO)C[C@H](C)[C@H](CN(C)C(=O)C1CCCCC1)OCCCC[C@@H](C)O2	n	u	x	21µM	n	n
Cc1sc2ncnc(N3CCN(c4ncccn4)CC3)c2c1C	u	23µM	n	u	u	n
COc1cc(Cl)ccc1OCc1cc(C(=O)NCC(C)(C)N2CCOCC2)no1	n	n	n	n	n	n
CC(C)(Oc1ccc(Cl)cc1)C(=O)NC1CCN(Cc2ccccc2)CC1	n	u	n	18µM	u	n
O=C(Nc1ccc2c(c1)CCC2)c1cnn2c1NC(c1ccco1)CC2C(F)(F)F (stereo not given)	n	11.6µM	n	n	n	n
CN(c1ccc(F)cc1)S(=O)(=O)c1ccc(Cl)c(C(=O)NCC(c2ccco2)N2CCCCC2)c1 (stereo not given)	u	2.3µM	n	2.3µM	n	n
COc1ccccc1-c1nc(C#N)c(N2CCN(Cc3ccccc3)CC2)o1	n	u	n	23.1µM	n	n
O=C(NCc1ccccc1Cl)c1ccc(-n2cnc3cccnc32)cc1	n	x	x	x	x	n
Cc1cc(C(=O)N(CCC#N)Cc2cccs2)no1	n	n	n	n	n	n
CCCn1nnc(NC(=S)NC(=O)CC)n1	n	23µM	n	18µM	n	n
COc1ccc(Cl)cc1NC(=O)CSc1cccc[n+]1[O-]	n	n	n	n	n	n
COc1cccc(C(c2nnnn2C2CCCCC2)N2CCN(C/C=C/c3ccccc3)CC2)c1OC (stereo not given)	u	16.4µM	x	13µM	x	n
Cc1cc(C)c2c(CN3CCN(c4ccccc4F)CC3)cc(=O)oc2c1	n	23.1µM	x	u	n	n
CCN(CC)CCOC(=O)c1ccc(NC(=O)c2cn(-c3ccccc3)nc2-c2cccs2)cc1	u	u	u	20.6µM	-53.3	n
COc1cccc(NC(=O)C2C3C=CC4(O3)C2C(=O)N(CCCN2CCCC(C)C2)C4C(=O)NC2CCCCC2C)c1 (stereo not given)	n	n	n	n	n	n
COc1cc2c(=O)n(CCC(=O)NCC3CCCO3)c(=O)n(CC(=O)Nc3ccc(C)cc3C)c2cc1OC (stereo not given)	n	n	n	n	n	n

Screening results from PubChem BioAssay.
